Test results reported in PubChem BioAssay.
Calls of active or inactive are those of the source. Unless noted, no rule for the calls is given here.

Assays:
[1] = A549 cell viability effects, profiling panel, calcein-AM fluorescence, 48 h, basal (AID 1162); settings: higher = more signal; also: test concentration not given here
[2] = adipocyte viability effects, profiling panel, cell-based, 3T3-L1 adipocytes, calcein-AM fluorescence, 48 h, basal (AID 1163); settings: 3T3-L1 adipocytes viability, higher = more signal; also: test concentration not given here
[3] = HepG2 cell viability effects, profiling panel, calcein-AM fluorescence, 48 h, basal (AID 1164); settings: higher = more signal; also: test concentration not given here
[4] = MM1S cell viability effects, profiling panel, calcein-AM fluorescence, 48 h, basal (AID 1165); settings: higher = more signal;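 also: viability of MM1S multiple myeloma cells under basal unstimulated conditions; test concentration not given here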
[5] = basal RPMI8226 viability, no added stimulus, profiling panel, cell-based, calcein-AM fluorescence, 48 h, PK04 Diversity Set (AID 1166); settings: RPMI8226 myeloma viability, higher = more signal;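 also: cells grown under basal conditions without added stimulus; test concentration not given here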
[6] = basal HepG2 mitochondrial membrane potential changes, profiling panel, cell-based, JC-1 fluorescence, 24 h, 100 nL compound (AID 1167); settings: higher = more signal; also: test concentration not given here
[7] = basal 3T3-L1 adipocyte mitochondrial potential changes, profiling panel, cell-based, JC-1 fluorescence, 3T3-L1 adipocytes, 24 h, 100 nL compound (AID 1168); settings: JC-1 mitochondrial fluorescence, higher = more signal, called active from +8 up or from −8 down; also: test concentration not given here
[8] = basal RPMI8226 mitochondrial membrane potential changes, profiling panel, cell-based, JC-1 fluorescence, 24 h, 100 nL compound (AID 1169); settings: RPMI8226 myeloma, JC-1 mitochondrial potential fluorescence, higher = more signal; also: test concentration not given here
[9] = basal MM1S mitochondrial membrane potential changes, profiling panel, cell-based, JC-1 fluorescence, 24 h, 100 nL compound (AID 1170); settings: higher = more signal; also: test concentration not given here
[10] = A549 lung cancer cell viability effects, profiling panel, resazurin fluorescence, 24 h, PK04 Diversity Set (AID 1171); settings: higher = more signal, called active from +8 up or from −8 down; also: test concentration not given here
[11] = HepG2 liver cancer cell viability effects, profiling panel, resazurin fluorescence, 24 h, PK04 Diversity Set (AID 1172); settings: higher = more signal; also: test concentration not given here
[12] = basal S. cerevisiae growth modulation, no modifier, primary screen, OD600, strain BY4716, 24 h, basal condition (AID 1173); settings: OD600, 24 h, higher = more signal, called active from +8 up or from −8 down
[13] = MM1S myeloma cell viability, profiling panel, resazurin fluorescence, basal, 24 h, PK04 Diversity Set (AID 1174); settings: higher = more signal, called active from +8 up or from −8 down;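 also: MM1S multiple myeloma cell line; test concentration not given here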
[14] = target: Dihydroorotate dehydrogenase (quinone), mitochondrial (Plasmodium falciparum (isolate 3D7)) (UniProt Q08210); experiment: PfDHODH enzyme inhibitors, primary screen, biochemical, C-terminal His tag, absorbance 600 nm (AID 1175); settings: DCIP absorbance 600 nm, higher = more signal, called active from +8 up or from −8 down;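 also: recombinant parasite enzyme with a five histidine tag at its C terminus; test concentration not given here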
Dihydroorotate dehydrogenase (quinone), mitochondrial (Plasmodium falciparum (isolate 3D7)), sequence (Q08210 whole entry, looked up): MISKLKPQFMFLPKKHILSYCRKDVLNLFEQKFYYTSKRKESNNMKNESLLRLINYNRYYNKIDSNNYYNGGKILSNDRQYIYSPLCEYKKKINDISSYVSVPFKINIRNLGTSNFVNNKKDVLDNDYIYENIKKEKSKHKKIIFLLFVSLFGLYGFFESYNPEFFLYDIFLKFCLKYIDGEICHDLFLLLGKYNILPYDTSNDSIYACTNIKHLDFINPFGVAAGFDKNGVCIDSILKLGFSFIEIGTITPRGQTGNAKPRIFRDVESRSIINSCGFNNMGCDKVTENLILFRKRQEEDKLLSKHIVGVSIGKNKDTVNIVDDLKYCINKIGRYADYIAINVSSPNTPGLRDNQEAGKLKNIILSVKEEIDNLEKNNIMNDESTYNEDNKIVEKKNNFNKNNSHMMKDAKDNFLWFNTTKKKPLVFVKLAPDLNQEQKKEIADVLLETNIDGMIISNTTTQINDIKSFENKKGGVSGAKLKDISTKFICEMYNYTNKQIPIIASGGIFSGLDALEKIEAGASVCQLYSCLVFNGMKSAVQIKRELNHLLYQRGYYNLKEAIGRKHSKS

[15] = P. aeruginosa biofilm formation inhibitors, primary screen, strain PAO1, LB-PBS medium, absorbance 600 nm (AID 1176); also: test concentration not given here; settings: P. aeruginosa PAO1 growth/biofilm, A600, 12 h; higher = more signal
[16] = S. cerevisiae RM11-1a growth modifiers, primary screen, strain RM11-1a, OD600, basal, 24 h (AID 1177); settings: OD600, 24 h, higher = more signal, called active from +8 up or from −8 down;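 also: cultures grown under basal conditions with no added stressor; test concentration not given here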
[17] = E. coli acrAB mutant growth effects, primary screen, E. coli filamentation inducers, strain DRC39, OD650, 24 h (AID 1178); settings: higher = more signal, called active from +8 up or from −8 down;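 also: growth measured as culture turbidity by optical density at 650 nm; test concentration not given here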
[18] = E. coli acrAB mutant growth effects, primary screen, E. coli filamentation inducers, strain DRC39, OD650, 48 h (AID 1179);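 also: screen aims at cell division blockers that make cells filament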; settings: E. coli DRC39 delta-acrAB growth, higher = more signal, called active from +8 up or from −8 down
[19] = RPMI8226 myeloma cell viability, profiling panel, resazurin fluorescence, basal, 24 h, PK04 Diversity Set (AID 1180); settings: higher = more signal;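 also: RPMI8826 multiple myeloma cell line at 5000 cells per well; test concentration not given here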
[20] = target: E3 ubiquitin-protein ligase XIAP (Homo sapiens) (UniProt P98170); experiment: XIAP binders, primary screen, biophysical, small-molecule microarray, fluorescence 635 nm (AID 1181); settings: small-molecule microarray binding, higher = more signal;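 also: score merges 667 nm emission and signal to noise over triplicate slides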
E3 ubiquitin-protein ligase XIAP (Homo sapiens), sequence (P98170 whole entry, looked up): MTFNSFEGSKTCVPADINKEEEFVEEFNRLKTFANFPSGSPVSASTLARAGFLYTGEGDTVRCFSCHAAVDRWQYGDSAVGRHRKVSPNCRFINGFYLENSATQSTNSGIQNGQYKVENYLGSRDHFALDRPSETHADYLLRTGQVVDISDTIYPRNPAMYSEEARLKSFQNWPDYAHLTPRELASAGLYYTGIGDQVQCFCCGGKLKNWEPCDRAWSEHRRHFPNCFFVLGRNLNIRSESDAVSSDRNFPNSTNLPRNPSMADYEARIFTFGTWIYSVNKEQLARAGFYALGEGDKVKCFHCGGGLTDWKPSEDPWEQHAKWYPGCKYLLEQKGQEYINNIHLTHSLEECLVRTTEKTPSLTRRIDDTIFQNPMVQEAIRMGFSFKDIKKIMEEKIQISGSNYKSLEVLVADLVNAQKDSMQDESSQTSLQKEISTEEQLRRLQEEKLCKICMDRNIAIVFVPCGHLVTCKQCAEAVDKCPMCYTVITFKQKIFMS

| Structure (SMILES) | z-score [1] | z-score [2] | z-score [3] | z-score [4] | z-score [5] | z-score [6] | z-score [7] | z-score [8] | z-score [9] | z-score [10] | z-score [11] | z-score [12] | z-score [13] | composite z-score [14] | z-score [15] | z-score [16] | z-score [17] | z-score [18] | z-score [19] | composite z-score [20] |
| --- | --- | --- | --- | --- | --- | --- | --- | --- | --- | --- | --- | --- | --- | --- | --- | --- | --- | --- | --- | --- |
| CCOC(=O)C1=CCC(c2ccccc2)N(S(=O)(=O)CC[Si](C)(C)C)C1 (stereo not given) | -0.557 | -0.047 | 0.413 | -1.76 | 0.582 | 4.48 | -0.0119 (inactive) | -0.119 | -1.66 | 0.866 (inactive) | 1.17 | -1.48 (inactive) | 0.406 (inactive) | 0.49 (inactive) | -0.461 (inactive) | -0.0286 (inactive) | -0.117 (inactive) | 1.05 (inactive) | 0.681 | -0.192 |
| C=CCC(OC(C)=O)[C@@H]1[C@@H](N(Cc2ccc(-c3ccccc3)cc2)C(=O)Cc2ccc(F)cc2)c2cc(OCCCO)ccc2N1C(=O)c1ccc(-c2ccccc2)cc1 (stereo not given in full) | -0.861 | 0.779 | 1.87 | 0.784 | 1.16 | 3.77 | 1.54 (inactive) | -0.714 | -0.725 | 1.67 (inactive) | 1.27 | -1.65 (inactive) | 1.4 (inactive) | -1.46 (inactive) | -0.124 (inactive) | -1.34 (inactive) | 0.904 (inactive) | 1.6 (inactive) | 1.48 | -0.296 |
| CCOC(=O)C[C@H]1[C@H](OC(=O)c2cc3ccccc3oc2=O)[C@@H](NC(=O)Cc2ccc(OC)cc2)c2cc(OCCCO)ccc2N1C(=O)c1ccccc1 | -0.172 | 2.17 | -0.56 | -0.0168 | -0.606 | -0.412 | -0.111 (inactive) | -0.135 | -0.244 | -0.714 (inactive) | -1.1 | -2.06 (inactive) | -0.218 (inactive) | -2.42 (inactive) | -0.329 (inactive) | 0.0296 (inactive) | -0.682 (inactive) | -0.784 (inactive) | -1.22 | 0.0997 |
| COC(=O)c1c(CC[C@@H](CO)NC(=O)N[C@H](Cn2cc(Cc3ccccc3)nn2)C(C)C)oc(C(C)=O)c1C(=O)OC | -0.138 | 1.62 | 0.141 | 0.486 | -0.298 | -0.0757 | 1.58 (inactive) | 0.4 | 0.492 | -0.896 (inactive) | -0.61 | -1.64 (inactive) | -0.0537 (inactive) | -3.09 (inactive) | 0.656 (inactive) | -0.705 (inactive) | 1.58 (inactive) | 0.582 (inactive) | -0.193 | -0.121 |
| CCCCc1cn(C[C@H](Cc2ccccc2)NC(=O)N[C@H](CO)CCc2oc(C(C)=O)c(C(=O)OC)c2C(=O)OC)nn1 | -0.601 | 0.813 | 0.132 | 0.787 | -1.22 | 0.173 | 0.273 (inactive) | 0.24 | 1 | -0.571 (inactive) | -0.013 | -2.38 (inactive) | 0.465 (inactive) | -2.83 (inactive) | -0.44 (inactive) | -0.728 (inactive) | 0.916 (inactive) | 0.646 (inactive) | -0.185 | 0.276 |
| CCCCCN1CC=CC23O[C@@H]4/C=C\CCCOC(=O)C4[C@H]2C(=O)N(CCCO)[C@@H]3C1=O (stereo not given in full) | -0.335 | 1.65 | -0.495 | 0.759 | 0.424 | -0.472 | -0.0755 (inactive) | 0.362 | 0.286 | 0.937 (inactive) | 1.15 | -1.26 (inactive) | 1.21 (inactive) | -1.37 (inactive) | 0.661 (inactive) | -1.32 (inactive) | 0.581 (inactive) | 0.025 (inactive) | 1.72 | 0.239 |
| COC(=O)C(CC#Cc1ccc2c(c1)[C@]1(C(=O)N2)[C@H](C(=O)O)[C@H]2C(=O)O[C@H](c3ccccc3)[C@H](c3ccccc3)N2[C@@H]1c1ccc(O)cc1)C(=O)OC | -0.389 | -0.405 | 0.0982 | -0.0724 | -0.263 | -2.08 | -0.269 (inactive) | -0.28 | -0.331 | 0.831 (inactive) | 0.0521 | 0.183 (inactive) | 0.395 (inactive) | -5.46 (inactive) | 1.03 (inactive) | 0.62 (inactive) | 0.569 (inactive) | -0.0012 (inactive) | -0.0124 | -0.165 |
| CC(C)C[C@@H]1NC(=O)[C@H]2C[C@@H](C(=O)NCCCCCCN(C)C)[C@@H](c3ccc(O)cc3)N2C1=O | -1.06 | -0.0009 | -0.59 | 0.235 | -1.28 | -0.438 | 0.186 (inactive) | 0.664 | -0.601 | -0.743 (inactive) | -0.447 | -0.476 (inactive) | -0.671 (inactive) | -0.687 (inactive) | -0.214 (inactive) | -0.217 (inactive) | 0.0306 (inactive) | 0.152 (inactive) | -1.26 | 0.125 |
| C=C(COC)/C(=C/C[C@@H](OC(C)=O)c1ccc(OCCO)cc1)c1cc(C(=O)OC)ccc1OC | -0.534 | -0.0502 | -0.0182 | -1.25 | -0.648 | 0.592 | -0.512 (inactive) | -0.729 | -0.723 | 0.916 (inactive) | 0.453 | 0.166 (inactive) | -0.252 (inactive) | -0.72 (inactive) | 0.862 (inactive) | 0.303 (inactive) | 0.193 (inactive) | 0.0514 (inactive) | -0.395 | -0.353 |
